Assay outcomes as filed in PubChem BioAssay.
BoNT F protease – inhibitors of Botulinum neurotoxin F light chain protease. Multiplex microsphere protease cleavage assay, flow cytometry. inhibition, % at 10 µM. 360,000 tested, 0.22% active. AID 588497; in the data active means inhibition above about 35%, passing the limit was not always enough; inconclusive means no clear call, values can overlap the other calls
Bead autofluor – flagged as autofluorescent in microsphere protease counterscreen; AID 624483; fluorescence intensity (no concentration beside the values); compound autofluorescence counterscreen, microsphere flow cytometry; stronger effect = higher value; 360,000 tested, 3.1% active; in the data active means fluorescence intensity above about 16000; inconclusive means no clear call, values can overlap the other calls
CCHF vOTU inh – CCHFV vOTU protease inhibition. AID 651958. Pep-AMC fluorescence. 370,000 tested, 0.55% active. inhibition, % at 11.5 µM; in the data active means inhibition above about 30%
Anthrax LF prot – blocks Bacillus anthracis lethal factor protease. 360,000 tested, 0.12% active. AID 588501. multiplex microsphere protease cleavage assay, LF. P15917. inhibition, % at 10 µM
Target sequence (P15917 whole entry, looked up): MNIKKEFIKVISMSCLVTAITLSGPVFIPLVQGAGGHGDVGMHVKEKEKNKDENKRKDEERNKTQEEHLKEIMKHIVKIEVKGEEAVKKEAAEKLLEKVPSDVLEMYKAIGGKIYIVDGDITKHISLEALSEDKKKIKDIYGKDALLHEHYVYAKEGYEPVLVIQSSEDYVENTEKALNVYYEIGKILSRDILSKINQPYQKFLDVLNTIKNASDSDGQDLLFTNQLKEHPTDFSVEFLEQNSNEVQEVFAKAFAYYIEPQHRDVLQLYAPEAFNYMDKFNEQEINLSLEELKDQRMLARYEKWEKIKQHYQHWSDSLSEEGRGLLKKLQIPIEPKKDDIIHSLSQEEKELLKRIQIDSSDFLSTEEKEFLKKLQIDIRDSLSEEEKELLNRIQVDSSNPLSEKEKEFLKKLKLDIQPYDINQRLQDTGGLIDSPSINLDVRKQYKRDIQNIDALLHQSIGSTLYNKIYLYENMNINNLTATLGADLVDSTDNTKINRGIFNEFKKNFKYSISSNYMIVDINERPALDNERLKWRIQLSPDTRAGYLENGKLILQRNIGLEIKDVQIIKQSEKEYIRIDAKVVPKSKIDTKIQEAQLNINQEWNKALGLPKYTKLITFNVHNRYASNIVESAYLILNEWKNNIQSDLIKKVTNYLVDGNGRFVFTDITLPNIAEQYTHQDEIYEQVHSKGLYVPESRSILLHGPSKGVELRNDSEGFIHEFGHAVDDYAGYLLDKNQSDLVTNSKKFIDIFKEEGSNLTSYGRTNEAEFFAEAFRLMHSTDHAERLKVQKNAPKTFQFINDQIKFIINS
BoNT-A LC inh2 – inhibitors of Botulinum neurotoxin A light chain protease; multiplex microsphere protease substrate cleavage, flow cytometry; inhibition, % at 10 µM; 360,000 tested, 0.17% active
3CLpro inhibitor – SARS-CoV 3CLpro protease inhibition; 290,000 tested, 0.14% active; AID 1706; inhibition, % at 6 µM; recombinant SARS-CoV 3CLpro, quenched FRET peptide cleavage; in the data active means inhibition above about 12%
A number is an active result; 0 = inactive; ? = inconclusive; - = no result given. In the library only some 3.9% were active in any assay of this set; here they are far more common. Unless noted, no stated cut-off is given here; in the data, active means inhibition above about 30%; inconclusive means no clear call, values can overlap the other calls; inactive means below that.

SMILES	BoNT F protease	Bead autofluor	CCHF vOTU inh	Anthrax LF prot	BoNT-A LC inh2	3CLpro inhibitor
C[C@@H]1COc2cccc(N3CCCCC3)c2S(=O)(=O)N1	-	-	0	-	-	-
O=C(Nc1ccn(Cc2c(F)c(F)c(F)c(F)c2F)n1)c1ccc(COc2ccccc2Cl)cc1	0	25404	0	0	0	0
Cn1cnc2nc3n(c2c1=O)CCC3	0	16811	0	0	0	0
COC(=O)c1ccc(CNCC(=O)Nc2ccc(C(=O)OC)cc2)cc1	0	0	0	0	0	0
CC(NC(=O)CN(C)S(=O)(=O)c1ccc(Br)s1)c1ccccc1 (centres undefined)	0	0	0	0	0	0
COc1ccc(C(=O)Nc2ccc(S(=O)(=O)N3CCc4ccccc43)cc2)cc1	0	16637	0	0	0	0
NCCCCC(NC(=O)C1CCCN1C(=O)C1CSSCC(N)C(=O)NC(Cc2ccc(O)cc2)C(=O)NC(Cc2ccccc2)C(=O)NC(CCC(N)=O)C(=O)NC(CC(N)=O)C(=O)N1)C(=O)NCC(N)=O (centres undefined)	-	-	-	-	-	0
O=C(Cn1nnc(-c2ccc(CN3CCOCC3)cc2)n1)Nc1nc(-c2ccccc2)cs1	0	21308	0	0	0	0
O=S(=O)(N/N=C/c1cn(Cc2ccccc2)c2ccccc12)c1ccccc1	0	22504	0	0	0	0
COc1cccc(C(=O)NC2CCSC2=O)c1 (centres undefined)	0	19865	0	0	0	0
CCOc1ccc(-n2c(C)nc3cc(C(=O)NCCN4CCOCC4)ccc32)cc1	0	0	0	0	0	0
COc1ccc(NC(=O)CSc2nc(C)cc(C(F)(F)F)n2)cc1	0	0	0	0	0	0
COCc1cc(C)nc2sc(C(=O)Nc3ccccc3Br)c(N)c12	0	0	0	0	0	0
Cc1c(NC(C)c2ccccc2O)c(=O)n(-c2ccccc2)n1C (centres undefined)	0	24008	0	0	0	0
CN(C)CC(O)COc1cccc(OCC(O)CN(C)C)c1 (centres undefined)	0	0	0	0	0	0
C=CCN1[C@@H](C)COc2cc(F)ccc2S1(=O)=O	-	-	0	-	-	-
O=S(=O)(N/N=C/c1ccc2c(c1)OCCO2)c1ccccc1	0	22257	0	0	0	0
Cc1c(C(=O)NC(C)C)sc2ncn(CC(=O)N3CCC(C)CC3)c(=O)c12	0	19793	0	0	0	0
O=S1(=O)N[C@H](Cc2ccccc2)COc2cc(N3CCN(Cc4ccccc4F)CC3)ccc21	0	0	0	0	0	-
CCOc1c(OC(C)=O)ccc(/C=C/c2ccc3cccc(OC(C)=O)c3n2)c1[N+](=O)[O-]	0	0	-	0	0	0
c1ccc(-c2nc(NCC3CCCO3)c3oc4ccccc4c3n2)cc1 (centres undefined)	0	23676	0	0	?	0
CCOC(=O)C1=C(C)OC(N)=C(C#N)C1c1ccc(OC)c(C)c1OC (centres undefined)	0	20362	0	0	?	0
Cc1ccccc1NC(=O)Cn1nnc(-c2ccc(N3CCOCC3)cc2)n1	0	22327	0	0	?	0
Cc1ccc(C)c(S(=O)(=O)N2CCN(C(=O)C(C)Sc3ccccc3)CC2)c1 (centres undefined)	0	0	0	0	0	0
CC1(C)NC(=O)N(CC(=O)O)C1=O	0	17429	0	0	0	0
SMILES	BoNT F protease	Bead autofluor	CCHF vOTU inh	Anthrax LF prot	BoNT-A LC inh2	3CLpro inhibitor
CCn1nc(C(C)C)cc1C(=O)N1CCCC(CO)(Cc2ccc(F)cc2F)C1 (centres undefined)	0	0	0	0	0	0
Cc1cc2nnc(SCC(=O)N3CCCCC3)n2c(N)n1	0	0	0	0	0	0
O=S(=O)(c1ccc(F)cc1)N1CCN(c2ccccc2)CC1	0	20200	0	0	0	0
CCOc1ccc(NC(=O)CSCc2cnn(-c3ccccc3)c2-n2cccc2)cc1	0	19959	0	0	0	0
Cc1ccccc1OCC(=O)N/N=C1\CCOc2c(C)cccc21	0	20512	0	0	0	0
Cc1oc(-c2ccc(Cl)cc2)cc1-c1nn2c(-c3ccoc3C)nnc2s1	0	23295	0	0	0	0
COc1cc(S(=O)(=O)N2CCN(c3ccccc3F)CC2)ccc1Cl	0	20773	0	0	0	0
CCC1Oc2ccc(C)cc2N(CC(=O)NCc2cccc(OC)c2)C1=O (centres undefined)	0	17853	0	0	0	0
COC(=O)C(C)N(C(=O)c1ccc(Cl)cc1)c1c(C)cccc1C (centres undefined)	0	21162	0	0	0	0
CC(C)CCNC(=O)c1ccc2c(c1)ncn2C1CCCCC1	0	19635	0	0	0	0
CCOc1cc(C2NC(=O)NC2=O)ccc1O (centres undefined)	0	0	0	0	0	0
CC(=O)Nc1cccc(C(=O)N/N=C/c2cccc(C)n2)c1	46	0	0	0	0	0
CN(Cc1ccccc1)c1cc2c(c3c1ccn3C)C1CCC2O1 (centres undefined)	0	0	0	0	0	-
NS(=O)(=O)c1ccc(NC(=O)c2ccc(S(=O)(=O)N3CCc4ccccc43)cc2)cc1	0	0	0	0	0	0
CCCN1CCCc2cc(CN)ccc21	0	0	100	0	0	0
CC(Cc1c[nH]c2ccccc12)C(=O)N1CCN(c2ccccc2F)CC1 (centres undefined)	0	0	0	0	0	0
COc1ccc(NC(=O)C23CC4CC(C2)CC(n2cnc(Br)n2)(C4)C3)cc1OC	0	16534	0	0	?	0
O=C(NCc1cccnc1)Nc1cccc(Cl)c1Cl	0	0	0	0	0	0
CCOc1ccc(OCC)c(NC(=O)CN2CCC(NC(=O)c3cccc(F)c3)CC2)c1	0	20291	0	0	0	0
Cc1ccc(CN(Cc2cccnc2)C(=O)CN2C(=O)COc3ccccc32)o1	0	0	-	0	0	0
COc1ccc2c(c1)O/C(=C\c1sccc1C)C2=O	40	0	0	0	0	0
Cc1ccc(CSCC(=O)N(CCC(C)C)c2c(N)n(Cc3ccccc3)c(=O)[nH]c2=O)cc1	0	?	0	0	0	-
Cc1ccc(CC(NC(=O)c2ccccc2)C(=O)NC(C)C(=O)O)cc1 (centres undefined)	0	21689	0	0	0	0
O=C(CN1CCN(Cc2ccccc2)C1=O)NCCCN1CCOCC1	0	0	0	0	0	0
CCOC(=O)C1=C(N)n2c(s/c(=C/c3ccco3)c2=O)=C(C(=O)OC)C1c1ccco1 (centres undefined)	0	20070	0	0	?	0
SMILES	BoNT F protease	Bead autofluor	CCHF vOTU inh	Anthrax LF prot	BoNT-A LC inh2	3CLpro inhibitor
CCCC(=O)OCC(=O)Nc1ccc2[nH]c(=O)[nH]c2c1	0	0	0	0	0	0
O=C(Nc1ccccc1F)c1ccco1	0	0	0	0	0	0
COc1cc(NC(C)CCCNC(C)C)c2ncccc2c1OC (centres undefined)	0	0	0	0	0	-
COCCCNC(=O)c1ccc(S(=O)(=O)c2ccc(C)cc2)c(NC(C)=O)c1	0	0	0	0	0	0
Cn1c(=O)c2c(nc(NCCCO)n2Cc2cccc(Br)c2)n(C)c1=O	0	18885	0	0	?	0
Cc1ccccc1Cn1ccc(-c2ccc(Cl)cc2)c(C#N)c1=O	0	23457	0	0	0	0
C/C=C/c1c(F)c(F)c(Oc2ccc(C(=O)O)cc2)c(F)c1F	0	21781	0	0	0	0
CC(=O)NC(Cc1ccccc1)C(=O)NC1CCN(C(=O)c2cnccn2)CC1 (centres undefined)	0	16732	0	0	?	0
Cc1ccccc1OCC(O)Cn1c(=N)n(Cc2ccccc2)c2ccccc21 (centres undefined)	0	0	0	0	0	0
